# Measurements reported in ChEMBL document CHEMBL4513216, “Probing the Open Global Health Chemical Diversity Library for Multistage-Active Starting Points for Next-Generation Antimalarials” (ACS Infect Dis, 2020).
# Out of some 68,000 compounds screened, about 2,700 (4%) showed an effect of 50% or more. This is one part of a sample in which strong results are shown more often than they occur.
# System: Plasmodium berghei
# Assay: Screen against P. berghei liver stage (PbLuc), transformed with Luciferase, at 2uM
# Type: functional, HepG2
# Conditions: tested at 2 uM
row,SMILES,INHIBITION [%]
1,Cn1ncnc1CNc1ccc2c(c1)N(C(=O)OC(C)(C)C)CCC2,33.49
2,CSCC(=O)N1CCCC(n2ccnc2C(C)C)C1 (stereo unspecified),-47.97
3,c1ncn(CC2CCCCN2Cc2noc(C3CC3)n2)n1 (stereo unspecified),62.13
4,CS(=O)(=O)Cc1nc(CN2CCC(C(F)(F)F)CC2)cs1,62.51
5,COc1ccc(OCC(C)NS(C)(=O)=O)cc1 (stereo unspecified),37.05
6,F[C@@H]1CN(Cc2cccnc2)C[C@@H]1OCc1nc2ccccc2[nH]1,20.41
7,CCN(CC)C(=O)[C@@H]1C[C@H](N)CN1C(=O)c1cc2c([nH]c1=O)CCC2,22.89
8,CC(C)CC(NC(=O)c1ccn(C)c(=O)c1)c1cccs1 (stereo unspecified),9.29
9,CCOc1ccc(Cl)c(C(=O)NCCC(=O)Nc2ccncc2)n1,39.54
10,Cn1ncc2c1CN(C(=O)Cc1ccccn1)CC2COCC1CC1 (stereo unspecified),-4.69
11,CNC(=O)C1CCCCN1C(=O)c1sc(-c2ccc(C)o2)nc1C (stereo unspecified),16.73
12,CCN1CCN(C2CCN(Cc3ccc(Cl)s3)CC2)C1=O,18.52
13,CCOc1ccc(CN2CCCC(c3cc4ncccc4[nH]3)C2)cc1 (stereo unspecified),-12.12
14,O=C(c1cccc(-n2cccn2)c1)N1CCOC(CCO)C1 (stereo unspecified),62.51
15,Cc1cnc2c(S(=O)(=O)NCC3CCOC3)cccc2c1 (stereo unspecified),1.61
16,COc1cccc(CN2CCCC3(CCN(C(=O)[C@H]4CCCO4)C3)C2)c1 (stereo partly specified),21.89
17,Cc1cccc2c1OCCCC2NCc1nccn1Cc1ccccc1 (stereo unspecified),21.72
18,Fc1ccc(-c2n[nH]cc2CNCCn2cccn2)cc1,11.01
19,CNc1nc(C)c(C(=O)N2CCC(C(O)Cc3ccccc3)CC2)s1 (stereo unspecified),40.88
20,Cc1cnc(CN(C)C2CCN(Cc3ccc(Cl)s3)C2)o1 (stereo unspecified),-39.39
21,O=C(NCc1ccccc1)N1CCn2c(Cn3cccn3)cnc2C1,6.33
22,COc1ccc(CCNC(=O)C2CCOC2)c(Cl)c1 (stereo unspecified),-7.69
23,Cc1ccc(C(=O)N2CCC3(CC2)CN(c2ccccn2)CCO3)cc1,56.71

row,SMILES,INHIBITION [%]
1,CC(C)N(C)CCCNC(=O)c1cnc(-c2ccccc2)nc1,67.83
2,CN(Cc1ccc(F)cc1)C(=O)CN1CCOC(Cn2cncn2)C1 (stereo unspecified),2.08
3,O=C(Nc1c(N2CCCC2)cccc1N1CCCC1)c1cnccn1,19.33
4,c1ccc(CNCC2Cn3nnc(-c4ccncc4)c3CO2)nc1 (stereo unspecified),2.87
5,CC(=O)N1CCN(C(=O)c2snnc2C)[C@H]2CS(=O)(=O)C[C@H]21,-3.73
6,COc1ccnc(NC2CCN(CC(=O)Nc3ccccc3)CC2)n1,-37.65
7,COc1ccc(Cn2cc(C(=O)N(C)Cc3ccn[nH]3)nn2)cc1,20.71
8,CSC1=Nc2c(cnn2-c2ccc(Cl)cc2)C2=NCCCN12,-4.43
9,Cc1csc(C(=O)N2CCC3(CC(N(C)c4ccncn4)C3)C2)c1 (stereo unspecified),-18.68
10,Cc1ccccc1OCCC(=O)N1CCCC(n2cncn2)C1 (stereo unspecified),2.08
11,CC(=O)N1CCC(c2ccnc(Nc3cnccn3)n2)C1 (stereo unspecified),28.45
12,Cc1ocnc1C(=O)N1CCC2(CC1)c1nc[nH]c1CCN2CC(C)C,52.83
13,CC(C)NC(=O)c1cc(-c2ccc(S(C)(=O)=O)cc2)c2cnn(C)c2n1,10.93
14,Cc1nccn1CC1CCN(C(=O)c2ccccc2)CC1,-78.75
15,CCc1ncc(C(=O)N2CCCC2Cn2cccn2)s1 (stereo unspecified),17.31
16,Cc1cc(C)c2c(OCC(=O)N(C)CC(=O)NC(C)C)nn(C)c2n1,44.95
17,Cc1cc(C(=O)N2CCc3ncnc(-c4cnn(C)c4)c3CC2)c(C)o1,55.94
18,Cc1nccn1C1CCCN(C(=O)c2ccc3c(c2)nnn3C)C1 (stereo unspecified),1.61
19,COCCn1cc(NC(=O)NCC(C)N2CCOCC2)cn1 (stereo unspecified),20.77
20,CCOCC(O)CN1CCN(C(=O)c2ccccc2F)CC1 (stereo unspecified),30.29
21,Cc1cccc(C(=O)N2CCC3(CC2)CC(c2cnn(C)c2)CO3)c1 (stereo unspecified),11.79
22,CC(NC(=O)CCCOc1ccccc1Cl)c1ccncc1 (stereo unspecified),-37.84
23,Cc1nn(C)c(C)c1C(=O)N1CCN(C(=O)CCC2CCCCC2)CC1,21.97

row,SMILES,INHIBITION [%]
1,CCS(=O)(=O)N1Cc2c(Cn3ccnc3)nn(C(C)C)c2C1,3.72
2,O=C1NCCCC[C@@H]1Nc1ccc(-c2nc(C3CC3)no2)cn1,8.75
3,CN(C)CCn1c2c(ccc1=O)CCN(C(=O)c1ccoc1)CC2,17.31
4,CC(C(=O)NCCOc1cccc(Cl)c1)n1cncn1 (stereo unspecified),56.67
5,Cn1c(N2CC[C@H](O)C2)nc2cc(C(N)=O)ccc21,26.7
6,Cn1cccc1CCC(=O)N1CCC2(CC1)c1ccccc1CC2O (stereo unspecified),-57.12
7,Cc1cccc(CN2C[C@@H]3OCCN(c4ccnc(N(C)C)n4)[C@@H]3C2)c1,53.55
8,CCCc1nccn1-c1ccc(C(C)O)cc1 (stereo unspecified),10.23
9,CCC(CC)NC(=O)c1ccc2c(c1)C(c1nc[nH]n1)CN2S(C)(=O)=O (stereo unspecified),36.34
10,Cc1cccc(C(=O)N2CCCCC2c2nc3cc(F)ccc3[nH]2)n1 (stereo unspecified),65.04
11,Cc1ccc(S(=O)(=O)N2CCCCC(N3CCN(C)CC3)C2)cc1F (stereo unspecified),50.3
12,CCNC(=O)NC1CN(Cc2ccncc2Cl)C[C@@H]1OC (stereo partly specified),-0.98
13,Cc1nn(C)cc1CN1CCCC(n2c(=O)oc3ccc(Cl)cc32)C1 (stereo unspecified),13.17
14,CCN1CCN(S(=O)(=O)c2cc(C)c(Cl)cc2Cl)CC1,26.09
15,O=C(NCCC1=CCCCC1)c1ccc(-n2cccc2)nc1,46.17
16,Cn1cc(-c2csc(N3CCOCC3)n2)cn1,13.35
17,Cc1[nH]ccc1C(=O)N(C)C1CC(=O)N(Cc2ccccc2)C1=O (stereo unspecified),30.59
18,CCC(C)NC(=O)c1cc(S(=O)(=O)N2CCCC2)c(C)s1 (stereo unspecified),53.12
19,CC(C)n1cnnc1CN(C)Cc1ccoc1,33.78
20,CC(Cn1ccnc1)NC(=O)N1CCN(Cc2ccco2)CC1 (stereo unspecified),32.64
21,CSc1ccc(CNc2ccccc2CN2CCC(O)CC2)cc1,50.03
22,Cc1nc(CN2CCCC(NCCCc3ccccc3)C2)no1 (stereo unspecified),-6.4
23,COc1ccccc1OC1CCN(C(=O)CCCn2ccnc2)CC1,29.9

row,SMILES,INHIBITION [%]
1,CN1CCN(Cc2nnc(C3CCN(C(CO)CO)CC3)n2C)CC1,59.68
2,Cc1cc(N2CCN(C3CCSCC3)CC2)n2nc(C)c(C)c2n1,39.51
3,COc1ccccc1OCCNCc1c(C(C)C)nn(C)c1N(C)C,7.64
4,C[C@@H](NCc1cccc(Cl)c1)c1onc(-c2ccc(F)cc2)c1C(=O)O,37.54
5,CCc1ccc(C(=O)N2CCN(CC(C)O)CC2)o1 (stereo unspecified),54.85
6,O=C1OC2(CCNCC2)CN1CC(=O)N1CCCC1c1nccs1 (stereo unspecified),3.62
7,O=C(c1cccnc1)N1CCOC(c2ccc(-c3cncnc3)cn2)C1 (stereo unspecified),-6.04
8,COc1ccc(C(=O)N(Cc2cnn(C)c2)C(C)C)cc1Br,9.36
9,CCCc1cc(=O)[nH]c(SCc2ccccn2)n1,4.95
10,O=C(NCC1Cn2nnc(-c3ccoc3)c2CO1)c1ccc[nH]1 (stereo unspecified),12.21
11,CC(NC(=O)N1CCc2sccc2C1)c1nncn1C (stereo unspecified),64.21
12,Cc1cnc(C)c(N2CCN(CC3CCCO3)CC2)n1 (stereo unspecified),-18.84
13,O=c1cc(-c2cccnc2)nc(-c2ccc(CN3CC[C@H](O)C3)cc2)[nH]1,39.51
14,Cn1nc(C2CCCN(Cc3cccc(F)c3)C2)c2nccnc21 (stereo unspecified),-13.37
15,Cc1ccc2c(c1)C(=O)NCC1(CCN(C(=O)c3sccc3C)CC1)O2,46.15
16,CCC(C)Oc1cc(C(=O)Nc2nc(C)ns2)ccn1 (stereo unspecified),52.98
17,CCc1nnc2n1CCN(Cc1nc(-c3ccoc3)no1)C2,73.05
18,C1CCC(CNC2CCSCC2)(N2CCOCC2)CC1,60.13
19,CC(=O)N[C@@H]1CN(C(=O)c2cc(C)oc2C)C[C@H]1c1ccc(C)o1,-29.82
20,CCCN(CCC)S(=O)(=O)NC(C)C(=O)N(C)C (stereo unspecified),-9.87
21,CC(=O)N1CCC2(CC1)CN(C(=O)c1cccc3[nH]ccc13)CCO2,37.41
22,CCc1noc(CN(CC)C(=O)CC2C(=O)NCCN2CC(C)(C)C)n1 (stereo unspecified),43.6
23,COc1ncccc1-c1nc(-c2ccccn2)nn1C1CCS(=O)(=O)C1 (stereo unspecified),19.12

row,SMILES,INHIBITION [%]
1,CN(CCc1ccccn1)C(=O)c1cn2c(n1)CNCC2,25.55
2,NC(=O)C1CN(C(=O)Nc2cc(Cl)cc(Cl)c2)CCO1 (stereo unspecified),80.56
3,Cc1nc(CN(C)C2CCCN(c3ccccc3)C2)no1 (stereo unspecified),74.35
4,CCN1CCN(C(=O)c2[nH]c3ccccc3c2Cl)[C@H]2CS(=O)(=O)C[C@H]21,25.65
5,COCc1cc(NCCc2ccc(S(N)(=O)=O)cc2)n2nccc2n1,32.88
6,O=C(c1ccccn1)N1C[C@H]2CC[C@@H](C1)N(C(=O)CCc1cccs1)C2,-89.49
7,Cc1ccc(N2C(=O)N[C@@H]3CCN(C(=O)C4CCCC4)[C@@H]3C2=O)cc1,-28.91
8,CCc1ccccc1C(=O)N1CCCC1CC(=O)c1cnn(C)c1 (stereo unspecified),-7.41
9,N#Cc1ccc(SCCCO)c(F)c1,-22.89
10,O=C(NCc1cccnc1)c1nc2c(s1)CCCN2C(=O)C1CC1,26.76
11,Cc1cc(NC(=O)Cn2nc(C)c(C#N)c2N)ccc1Br,55.86
12,COCC1CN(c2ccc(Cl)cc2C#N)CCO1 (stereo unspecified),29.3
13,CC(C)[C@@H]1CN(C(=O)C2(c3ccccc3)CCN(C)CC2)C[C@H]1C(=O)O,31.51
14,Cc1noc2nc(C3CC3)c(Cl)c(C(=O)O)c12,-7.81
15,COc1ccc2c(c1)C1(CCN(Cc3ccoc3)CC1)N(C)CC2,-11.19
16,CCc1cccc(NS(=O)(=O)c2cc(C)c(C(=O)O)s2)c1,58.69
17,Fc1ccc2c(c1)nc1n2[C@@H](CNCc2nccs2)COC1,61.42
18,CCSC(C)C(=O)N1CCC(c2nn(C)c(=O)n2-c2ccccc2)CC1 (stereo unspecified),-45.11
19,CCS(=O)(=O)CC(C)N(C)C(=O)NCCc1cccc(F)c1F (stereo unspecified),-4.09
